# This is a sample that favours compounds with a hit; in the whole collection about 19% have one here.
# IL-1B inflam inh – qHTS for Inhibitors of Inflammasome Signaling: IL-1-beta AlphaLISA Primary Screen | activity change, % at 57.5 µM | 360,000 tested, 4.7% active | THP-1 LPS/ATP IL-1B secretion, AlphaLISA, 16 h; stronger effect = lower value; in the data active = activity change below about -50%; inconclusive = mostly about -30% to -49%
#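 Secreted IL-1B measured by AlphaLISA bead assay after 16 h compound exposure of THP-1 cells; compounds (final up to 57.5 uM) added 1 h before LPS (250 ng/mL) and ATP (1.25 mM) stimulation; lower signal means less secretion.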
# DT40 TDP1 CPT – qHTS for Inhibitors of human tyrosyl-DNA phosphodiesterase 1 (TDP1): qHTS in cells in presence of CPT; 420,000 tested, 12% active; Potency, µM (highest dose often 46.2 µM), for inactives: at the highest dose activity change, negative = growth inhibition, hits mostly inhibitors; chicken DT40 Tdp1-/-;hTDP1 cells + 20 nM CPT, ATP luminescence, 48 h; note: potency is the fitted concentration of half-maximal effect; nearly all actives have a fitted effect of over 55% in size
#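 Chicken DT40 Tdp1-/- cells stably complemented with human TDP1 were seeded at 400 cells/well in medium containing 20 nM camptothecin, exposed to pin-transferred compounds, and grown at 37 °C for at least 48 hr. Viability was read as ATP luminescence.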
# HT1080NT lethal – qHTS for induction of synthetic lethality in tumor cells producing 2HG: qHTS for the HT-1080-NT fibrosarcoma cell line | Potency, µM (doses to about 46.1 µM), for inactives: at the top dose activity, negative = less viability, actives largely listed as cytotoxic | 360,000 tested, 1.6% active | HT-1080-NT fibrosarcoma viability, CellTiter-Glo ATP luminescence, 48 h;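 note: NT is the 2HG producing partner of a matched IDH1 knockdown line; potency is the fitted concentration of half-maximal effect; 0% = DMSO-treated cells and -100% = media-only wells without cells; nearly all actives have a fitted effect of over 55% in size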
#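 HT-1080-NT; 750 cells/well; 5% FBS RPMI; 48 h compound, 37 degrees C; CellTiter-Glo luminescence; curve fitting and curve-class assignment.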
# ELG1 DNA repair – qHTS screen for small molecules that inhibit ELG1-dependent DNA repair in human embryonic kidney (HEK293T) cells expressing luciferase-tagged ELG1; HEK293T ELG1-luciferase reporter, luminescence, 16 h; DNA damage induced by 5-fluorouridine; Potency, µM (series often up to 46.1 µM), for the others: at the highest dose activity change, negative = inhibition, hits mostly inhibitors; 330,000 tested, 2.3% active; AID 504467, 2011; note: potency is the fitted concentration of half-maximal effect; nearly all actives have a fitted effect of over 55% in size
#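 Cells (2,000 per well) received 5-fluorouridine plus test compound or DMSO and were incubated 16 hr at 37 °C, 5% CO2. Luciferase activity was read by luminescence 30 min after ONE-Glo addition; signal suppression marked inhibition of damage-induced ELG1 function.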
# HT1080 IDH1KD tx – qHTS for induction of synthetic lethality in tumor cells producing 2HG: qHTS for the HT-1080-IDH1KD cell line; Potency, µM (highest dose often 46.1 µM), inactives show top-dose activity, negative = toxicity, most hits filed as cytotoxic; 360,000 tested, 2% active; AID 686971, 2013; HT-1080 IDH1 knockdown viability, ATP luminescence, 48 h;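 note: potency is the fitted concentration of half-maximal effect; 0% = DMSO wells and -100% = cell-free medium wells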
#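 HT-1080-IDH1KD cells (IDH1 knocked down), 750/well in RPMI with 5% FBS, treated with compound 48 h at 37 degrees C. Viability by CellTiter-Glo luminescence, normalised to DMSO and no-cell wells; concentration-response curves classed.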
# DT40 TDP1 no CPT – qHTS for Inhibitors of human tyrosyl-DNA phosphodiesterase 1 (TDP1): qHTS in cells in absence of CPT | AID 686978, 2013 | 420,000 tested, 15% active | Potency, µM (series often up to 46.2 µM), inactives show top-dose activity change, negative = growth inhibition, hits mostly inhibitors | DT40 Tdp1-/- hTDP1 cells, no CPT, ATP luminescence, 48 h; note: potency is the fitted concentration of half-maximal effect; nearly all actives have a fitted effect of over 55% in size
#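 Luminescent ATP content (CellTiter-Glo) served as the growth readout. Knockout chicken DT40 cells expressing human TDP1 were exposed to compounds without camptothecin for a minimum 48 hr at 37 °C.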
# * marks the source's active call; other numbers are inactive results; ? = inconclusive; / = not tested or not shown. Unless noted, calls come from the whole dose curve; as a rule, active = well fitted curve in the direction sought with a large enough effect; inconclusive = small, poorly fitted or top-dose-only effect, or another doubt; inactive = no such curve, though single readings can be large; an effect the other way counts as inactive or inconclusive. Unless noted, % is set by controls: 0 for no effect and ±100 for the full control effect.
SMILES,IL-1B inflam inh,DT40 TDP1 CPT,HT1080NT lethal,ELG1 DNA repair,HT1080 IDH1KD tx,DT40 TDP1 no CPT
COc1ccc(CNC2CCCc3ccccc32)c(OC)c1 (stereo unspecified),-50.1*,?,-20.1%,?,-14.4%,?
CC(=O)N1c2ccc(S(=O)(=O)N3CCCC(C(=O)N4CCCC(C)C4)C3)cc2CC1C (stereo unspecified),22.4,23.1µM*,1.2%,?,-2.0%,?
O=C1c2ccccc2C(=O)N1c1nc(-c2ccc(F)cc2)cs1,/,-8.0%,/,/,/,?
COc1ccc(C2CC(c3cccs3)=NN2C(=O)CSc2nc3c(cnn3-c3ccccc3)c(=O)[nH]2)cc1 (stereo unspecified),16.3,?,-0.3%,?,5.0%,?
N[C@@H](Cc1ccccc1)C(=O)N1CCC(C(=O)N[C@@H](Cc2c[nH]c3ccccc23)C(=O)O)CC1,27.6,-11.6%,6.5%,-3.6%,0.3%,-10.1%
CCN(CC)S(=O)(=O)c1ccc(C(=O)Nc2nnc(COC)o2)cc1,0.0,2.1%,-9.2%,-1.4%,-3.3%,7.5%
CCOc1ccccc1C(C(=O)NC1CCCCC1)N(C(=O)c1csnn1)C1CC1 (stereo unspecified),?,-19.7%,6.9%,-3.8%,4.6%,?
CCCc1nnc(NC(=O)c2cc(=O)c3cc(C)c(C)cc3o2)s1,/,3.6%,/,/,/,-19.5%
COC(=O)[C@@H]1CCCN1C(=O)c1c(OC)cc(=O)n2c1CCN(Cc1ccc3c(c1)CCO3)CC2,/,27.5%,/,/,/,-3.5%
COc1ccccc1NC(=O)CN1CCN(CC(=O)Nc2ccccc2Cl)CC1,21.9,25.0%,13.9%,0.2%,?,-20.5%
CCC(=O)N1CCc2cc(S(=O)(=O)NCCC(=O)N3CCN(c4cccc(C)c4)C(C)C3)ccc21 (stereo unspecified),-3.3,20.6µM*,-21.2%,?,-1.0%,9.2µM*
COc1ccc(C)cc1S(=O)(=O)n1cnc2ccccc21,4.7,13µM*,0.7%,-5.4%,-10.2%,14.6µM*
CC1CC(=O)N(CC(=O)NC2CCCCC2)c2ccccc2S1 (stereo unspecified),0.0,-29.5%,4.8%,0.6%,6.8%,3.8%
O=C1CCCN1CCCN=c1c([N+](=O)[O-])nn(-c2ccc(Cl)cc2)n1O,-22.6,3.26µM*,2.3%,-27.8%,-2.3%,6.51µM*
COc1cc(OC)c(NC(=O)CCc2c(C)nc3c4c(C)cc(C)nc4nn3c2C)cc1Cl,/,-17.9%,/,/,/,-20.8%
Cc1c(C(=O)OCC(=O)Nc2ccc(C(N)=O)cc2)cccc1[N+](=O)[O-],19.7,-4.1%,-4.9%,4.1%,-1.2%,-14.5%
O=C(CNC(=O)C1CCCCC1)NC1=NCCS1,13.2,25.9µM*,6.0%,0.5%,13.3%,?
Cc1ccc(CNC(=O)c2ccc3c(c2)N(Cc2cccc(Cl)c2)C(=O)CS3)cc1,/,?,/,/,/,20.6µM*
COC(=O)c1c(NC(=O)/C=C/c2ccc(OC)c(OC)c2)sc2c1CCC2,/,?,/,/,/,9.2µM*
CC(=O)O[C@H]1CC[C@H]2[C@@H]3CCc4cc(O)ccc4[C@H]3CC[C@]12C,7.9,?,18.4µM*,?,?,?
CCOC(=O)C(=CNNc1c(C)csc1C(=O)OC)C(=O)OCC,54.0,?,-1.1%,-22.3%,-2.1%,14.6µM*
COc1ccc(Cl)cc1S(=O)(=O)N1CCCC(C(=O)NCc2ccccn2)C1 (stereo unspecified),15.1,-14.6%,0.5%,10.4%,-9.8%,-9.5%
Cc1ccc(CNC(=O)CN2C(=O)C3CCCCN3c3ccc(C(=O)N4CCCC4)cc32)cc1 (stereo unspecified),/,-7.5%,/,/,/,-7.5%
O=C(NCCC1=CCCCC1)C1CCN(S(=O)(=O)c2ccc(Br)s2)CC1,11.4,20.6µM*,4.6%,-20.6%,4.4%,20.6µM*
CCN(Cc1nc2ccccc2c(=O)[nH]1)C(=O)c1cc(C2CC2)nn1-c1ccccc1,6.9,?,-0.8%,?,-7.3%,?
SMILES,IL-1B inflam inh,DT40 TDP1 CPT,HT1080NT lethal,ELG1 DNA repair,HT1080 IDH1KD tx,DT40 TDP1 no CPT
O=c1cc(N2CCCCC2)c(-c2ccccc2)nn1Cc1ccc(Cl)cc1,-26.8,?,3.1%,?,12.9%,?
CCN(C(=O)CCc1nc(-c2ccc(C)cc2)no1)c1cccc(Cl)c1,/,20.6µM*,/,/,/,?
OCCC1CN(Cc2ccc3cc(Cl)ccc3n2)CCN1Cc1ccsc1 (stereo unspecified),-6.8,13µM*,-11.8%,?,?,?
COc1ccc(C(C)=O)cc1CSc1nnc(C)s1,-4.5,-16.6%,6.3%,0.0%,4.2%,-8.4%
CCN(CC)C(=O)C1=C(C)N(Cc2ccc(F)cc2)C(=O)C(CC(=O)NCC2CCCCC2)C1 (stereo unspecified),-23.3,?,-10.5%,/,-11.4%,20.6µM*
O=C1C(NS(=O)(=O)c2ccccc2)=C(N2CCN(c3ccc(F)cc3)CC2)C(=O)c2ccccc21,-11.5,?,?,23.1µM*,-19.3%,?
COc1ccc(-c2nnc(NC(=O)c3ccc(S(=O)(=O)N4CCCc5ccccc54)cc3)o2)cc1,15.3,3.16µM*,11.2µM*,?,11.2µM*,5.62µM*
O=C(Nc1ccc(F)cc1)c1ccc(-n2cnnc2)cc1,/,-6.1%,/,/,/,?
O=C(NCc1ccccc1)C(c1ccco1)N(C(=O)c1ccccn1)c1ccccc1 (stereo unspecified),16.4,10.1%,10.2%,-2.6%,16.1%,-6.4%
O=[N+]([O-])c1ccc(/C=N/NC(=S)Nc2ccc(Cl)cc2Cl)s1,25.3,5.8µM*,?,8.2µM*,?,5.17µM*
COc1ccc(OC)c(NC(=O)Nc2nnc(N3CCCCC3C)s2)c1 (stereo unspecified),-11.2,?,-25.6%,0.0%,?,?
COc1ccc2[nH]c(=O)c(CN(c3ccccc3)S(=O)(=O)c3ccccc3)cc2c1,4.7,?,0.8%,-0.3%,12.6%,20.6µM*
O=C(Nc1nc2ccccc2s1)c1cc(-c2ccco2)nc2ccccc12,-8.7,18.4µM*,?,?,?,18.4µM*
CCOC(=O)COc1ccc(Br)cc1/C=C1\SC(N)=NC1=O,-4.8,-3.8%,-2.1%,5.4%,0.8%,?
CN1CCN(c2ccc(Nc3ccnc4cc(Cl)ccc34)cc2)CC1,-89.6*,4.61µM*,?,-15.4%,20.6µM*,5.8µM*
COC(=O)[C@]12CCCCC=C1N(Cc1cccc3ccccc13)C(=O)[C@H](CC(=O)NCCCN1CCCC1=O)C2,-3.2,?,4.8%,/,0.4%,16.4µM*
